Consider 49 compounds from ChEMBL document CHEMBL3988442, “University of Dundee, Small-Polar-MMV Screening Library” (2021).

The whole screen tested about 48,000 compounds, of which about 13,000 (27%) showed an effect of 50% or more. Some of the results follow.

For the assay, the system named is Wolbachia pipientis. Kind of assay: Anti-Wolbachia Cell-Based Screen. Type of assay: functional. More on the design: scale not given: in the data most compounds retested in dose-response had high values. Conditions: 5 µM.
Take `CC(=O)N(c1ccc(C)cc1)c1nc(CN2CCCC(C)C2)cs1` (centres undefined): the “Percent Effect” value is listed as 4.19%.

With `COc1ccc(-c2cccc3c2OC(CN)C3)cc1F` (centres undefined), the “Percent Effect” value is -8.297%.

For `Br.O=C(O)c1csc(NCCc2ccccc2)n1`, the “Percent Effect” value is 93.16%.

Regarding `Cc1cc2c(c(-c3c[nH]c(C)n3)c1)OC(CN)C2` (centres undefined), the “Percent Effect” value came out at 10.27%.

For `CN(C)C(=O)c1nc2c(s1)CCN(C(=O)c1ccc(Cl)cc1)CC2`, the “Percent Effect” value came to -17.04%.

As for `Cc1ccc(-c2nc(CN3CCC(C(=O)N(C)C)CC3)cs2)o1`, the “Percent Effect” value is 9.027%.

For `O=C(CC1CC1)N1CCC2(COCc3cnc(-c4ccccc4)nc32)C1` (centres undefined), the “Percent Effect” value was -2.156%.

In the case of `Cn1nccc1-c1nnn2c1COCC(CNCC1CC1)C2.O=C(O)C(F)(F)F.O=C(O)C(F)(F)F` (centres undefined), the “Percent Effect” value was 95.94%.

Consider `CC(C)(C)OC(=O)N1CCCCC(NC(=O)CCc2cccnc2)C1` (centres undefined), for which the “Percent Effect” value is listed as 15.24%.

With `CC1(Cc2ccccn2)NCCc2[nH]cnc21` (centres undefined), the “Percent Effect” value amounted to 15.49%.

Take `CC(C)Cn1cncc1CNC1CCSCC1`: the “Percent Effect” value is on record as 2.151%.

As for `COc1cc(NC(=O)Cn2ccc3sc(C)cc3c2=O)cc(OC)c1`, the “Percent Effect” value was -10.49%.

In the case of `CS(=O)(=O)N1CCC(c2nc3ccc(-c4cccc(F)c4)cn3n2)CC1`, the “Percent Effect” value amounted to 121.7%.

For the compound `CC(C)c1n[nH]c(C2CN(C(=O)c3ccnc(C4CC4)n3)CCO2)n1` (centres undefined), the “Percent Effect” value stood at 106.2%.

On to `COc1c(CNC2(c3noc(C)n3)CCC2)c(C)nn1C.Cl`, for which the “Percent Effect” value is on record as -0.07917%.

Take `CC(=O)NCCC(=O)NCc1cccnc1-n1cnc2ccccc21`: the “Percent Effect” value is listed as -3.508%.

As to `CCc1nc(C)sc1CNC1CCN(Cc2ccccc2)C1` (centres undefined), the “Percent Effect” value is -80.76%.

With `Cc1cccc(C(=O)N2CCCn3cnc(CN4CCCC4=O)c3C2)n1`, the “Percent Effect” value came to 84.9%.

On to `CC(C)(O)CCc1cccc(C(=O)NCC2CN(S(C)(=O)=O)CCO2)c1` (centres undefined), for which the “Percent Effect” value is -12.96%.

As for `CCS(=O)(=O)N1CCC2(CC1)CC(OCC1CC1)CO2` (centres undefined), the “Percent Effect” value is reported as -14.92%.

For the compound `COc1cc(F)ccc1-c1cc(CO)ccn1`, the “Percent Effect” value stood at -29.15%.

With `CC(C)Oc1cccc(C(=O)C2CCCN(C(=O)c3ccccn3)C2)c1` (centres undefined), the “Percent Effect” value is -12.09%.

`Cc1cn(CC(=O)NCC(=O)NC2CC2)c2ccccc12`: the “Percent Effect” value was found to be -10.11%.

Turning to `Cc1noc(C)c1CN1CCN(CCN(C)C)c2ncccc2C1.O=C(O)C(F)(F)F.O=C(O)C(F)(F)F.O=C(O)C(F)(F)F`, the “Percent Effect” value is reported as 0.7067%.

Consider `Cc1nc(C2CCCN(C(=O)c3ccc(OCC4CC4)cc3)C2)no1` (centres undefined), for which the “Percent Effect” value is on record as -3.23%.

Take `CCCc1noc(C(C)N2CCN(c3ccc(C#N)cn3)CC2)n1` (centres undefined): the “Percent Effect” value stood at 130.1%.

Consider `Cc1nc(CN2CCN(c3ncnc4ccccc34)CC2)no1`, for which the “Percent Effect” value is on record as -20.36%.

Regarding `Cc1nccn1CCC1CCCCN1C(=O)c1ccc2nonc2c1` (centres undefined), the “Percent Effect” value was 1.487%.

On to `Cc1ccc2oc(C(=O)N3CCC(C(=O)N4CCCC4)CC3)cc2n1`, for which the “Percent Effect” value is -8.823%.

Turning to `CN(C)Cc1cn(CC2CCCN(c3nccc4occc34)C2)nn1` (centres undefined), the “Percent Effect” value was determined as -7.203%.

Take `CC1CCN(C(=O)CN(Cc2ccco2)C2CC2)CC1`: the “Percent Effect” value was determined as 16.65%.

In the case of `COCc1ncn2c1CN(C(=O)c1ccc3ccccc3n1)CC2.O=C(O)C(F)(F)F`, the “Percent Effect” value is on record as 86.38%.

For `CC(C)(N)C(=O)N1CCCC1c1cncc(Oc2ccccc2)n1` (centres undefined), the “Percent Effect” value is listed as 115.4%.

Consider `CCc1nnc(Nc2cc(C)nc(C3CCN(c4cnccn4)C3)n2)s1` (centres undefined), for which the “Percent Effect” value is 134.1%.

For the compound `Cc1nn(C)c(C)c1NC(=O)CN1CCCC1c1noc(C(C)C)n1` (centres undefined), the “Percent Effect” value is given as -6.278%.

On to `O=C(Cc1ccc(F)cc1)NS(=O)(=O)c1ccc(F)c(F)c1`, for which the “Percent Effect” value is reported as -8.123%.

Consider `CN(CCOc1cccc(Cl)c1)Cc1nnc(C(C)(C)C)o1`, for which the “Percent Effect” value is reported as -19.16%.

As to `COc1ccc(-c2noc(C(CC(C)C)N3CCCCC3=O)n2)cn1` (centres undefined), the “Percent Effect” value is 9.971%.

As to `COCCN(C)C[C@@H]1CN(C(=O)c2ccc(OC)c(F)c2)C[C@@H]1CO`, the “Percent Effect” value came out at 94.27%.

Take `Cc1noc(CN2CCN(CCO)CC2)n1`: the “Percent Effect” value worked out at -2.451%.

For the compound `Cc1cccnc1[C@H](C)Nc1nc(-c2cccnc2)nc2c1CNC2`, the “Percent Effect” value worked out at -9.004%.

`O=C(C1CN(Cc2ccsc2)Cc2ccnn2C1)N1CCCC1.O=C(O)C(F)(F)F.O=C(O)C(F)(F)F` (centres undefined): the “Percent Effect” value is 5.087%.

For the compound `Cc1noc(C)c1CN(C)C(=O)C1CCN(S(N)(=O)=O)CC1`, the “Percent Effect” value is -4.387%.

`CCn1cc(NC(=O)NCC(c2cccc(F)c2)N(C)C)cn1` (centres undefined): the “Percent Effect” value was 0.3988%.

`Cc1nn(-c2ccccc2)nc1C(=O)N1CCCC1c1cnn(C)c1` (centres undefined): the “Percent Effect” value is given as 5.794%.

Consider `Cc1cc(C2CCCN(Cc3ncc(C)o3)C2)n[nH]1` (centres undefined), for which the “Percent Effect” value is -4.273%.

With `CC(C)c1nc(C2CCCN(C(=O)c3ccc4c(c3)COC4)C2)no1` (centres undefined), the “Percent Effect” value amounted to 126.8%.

For the compound `CC(C)(C)n1nnnc1CN(Cc1ccccc1)Cc1ccccc1Cl`, the “Percent Effect” value stood at 144.9%.

With `Cc1[nH]ccc1C(=O)N1CCCC(c2nccn2Cc2cscn2)C1` (centres undefined), the “Percent Effect” value is on record as -11.42%.
